Reference: PubChem BioAssay AID1159580 (chemical genetic matrix, 2015)
Hit rate of the full screen: of about 5,500 compounds, about 2,000 (36%) were called active. Another 18% or so got no clear call; they are omitted. No stated cut-off is given here; in the data, active means normalized growth mostly below about 0.91 (no sharp cut-off); inconclusive means no clear call, values can overlap the other calls; inactive means mostly above about 0.92. The list shows a part of the results.

Assay: chemical genetic growth profiling, strain panel (AID 1159580);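 further: tested at 20 µM; growth read once vehicle control cultures reached saturation at 30 °C; 1 = growth at the plate median or of vehicle wells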
Conditions: growth OD

Measured: normalized growth

N#CCCN1C(=O)C2(OCCO2)c2ccccc21
inactive: S. cerevisiae deletion strains, locus YAL013W, strain DEP1, stronger effect = lower value 1.01 | S. cerevisiae deletion strains, locus YBR229C, strain ROT2, stronger effect = lower value 1.01 | S. cerevisiae deletion strains, locus YCL061C, strain MRC1, stronger effect = lower value 1 | S. cerevisiae deletion strains, locus YDL101C, strain DUN1, stronger effect = lower value 0.976 | S. cerevisiae deletion strains, locus YDR150W, strain NUM1, stronger effect = lower value 0.977 | S. cerevisiae deletion strains, locus YEL061C, strain CIN8, stronger effect = lower value 0.997 | S. cerevisiae deletion strains, locus YGR078C, strain PAC10, stronger effect = lower value 1 | S. cerevisiae deletion strains, locus YHR030C, strain SLT2, stronger effect = lower value 1 | S. cerevisiae deletion strains, locus YHR087W, strain rtc3, stronger effect = lower value 0.991 | S. cerevisiae deletion strains, locus YJL187C, strain SWE1, stronger effect = lower value 1 | S. cerevisiae deletion strains, locus YJR043C, strain POL32, stronger effect = lower value 1 | S. cerevisiae deletion strains, locus YJR075W, strain HOC1, stronger effect = lower value 1 | S. cerevisiae deletion strains, locus YLR039C, strain RIC1, stronger effect = lower value 1.02 | S. cerevisiae deletion strains, locus YLR058C, strain SHM2 (second series), stronger effect = lower value 1 | S. cerevisiae deletion strains, locus YLR085C, strain ARP6, stronger effect = lower value 1.02 | S. cerevisiae deletion strains, locus YLR262C, strain YPT6, stronger effect = lower value 1.02 | S. cerevisiae deletion strains, locus YML094W, strain GIM5, stronger effect = lower value 0.986 | S. cerevisiae deletion strains, locus YMR219W, strain ESC1, stronger effect = lower value 1.01 | S. cerevisiae deletion strains, locus YMR263W, strain SAP30, stronger effect = lower value 1.05 | S. cerevisiae deletion strains, locus YMR307W, strain GAS1, stronger effect = lower value 1.05 | S. cerevisiae deletion strains, locus YNL153C, strain GIM3, stronger effect = lower value 1.02 | S. cerevisiae deletion strains, locus YNL298W, strain CLA4 (second series), stronger effect = lower value 1 | S. cerevisiae deletion strains, locus YNL322C, strain KRE1, stronger effect = lower value 0.997 | S. cerevisiae deletion strains, locus YNR030W, strain Alg12, stronger effect = lower value 1 | S. cerevisiae deletion strains, locus YOL006C, strain TOP1, stronger effect = lower value 1.02 | S. cerevisiae deletion strains, locus YPL055C, strain LGE1, stronger effect = lower value 1.02 | S. cerevisiae deletion strains, locus YPL241C, strain CIN2, stronger effect = lower value 1.01 | S. cerevisiae deletion strains, locus YPR135W, strain CTF4, stronger effect = lower value 1.09 | S. cerevisiae strains, strain wild type, stronger effect = lower value 1.02
